Screens (PubChem)
A selection: hits, their analogues and other compounds. The true share with any hit is near 3.3%.
SMARCA2 act – activators of SMARCA2 function; AID 652017; MG213 cells, MMTV-luciferase reporter, dexamethasone, overnight; activation, % at 9.1 µM; 1% of 370,000 active; in the data active = activation above about 7.8%;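 note: 0% = vehicle wells and 100% = reference activator wells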
esBAF inh – SWI/SNF esBAF complex inhibition; reporter increase, % at 12.5 µM; AID 602393; 2% of 350,000 active; mouse ES cells, Bmi1-luciferase knock-in reporter, 24 h; 100% = twice the neutral-well signal; in the data active = activation above about 40%; inconclusive = no clear call, values can overlap the other calls;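 note: 0% = median of the plate's neutral control wells and 100% = double that signal; a rise in the Bmi1 reporter signal indicates esBAF inhibition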
Gli-Sufu antag – antagonists of Gli-Sufu signaling; Sufu-KO-LIGHT fibroblasts, Gli luciferase reporter luminescence; inhibition, % at 5 µM; AID 588413; 0.74% of 340,000 active;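 active = inhibition above about 55%, limit read from the data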;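 note: 0% = DMSO-treated cells and 100% = wells with medium but no cells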
Jurkat NFkB inh – inhibitors of the PMA/ionomycin-induced NF-kB reporter in Jurkat cells. inhibition, % at 4 µM. PMA/ionomycin-induced NF-kB luciferase reporter, luminescence. 0.53% of 330,000 active; in the data active = inhibition above about 50%
697 NFkB inh – lowers PMA/ionomycin-induced NF-kB signal in 697 B cells. 0.33% of 330,000 active. 697 B-cell NF-kB luciferase reporter, 16 h. inhibition, % at 4 µM; in the data active = inhibition above about 35%
SMARCA2 act conf – SMARCA2 activation, confirmation screen; shares compounds with SMARCA2 act; activation, % at 9.1 µM; MG213 cells, MMTV-luciferase with dexamethasone, luminescence, overnight; MG213 cells expressing E1A, Rb sequestered; DMSO wells 0%, reference activator 100%; 30% of 3,500 active;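 active = activation above its plate's cutoff, the mean activation of tested wells plus 3 SD, cut at about 7.9% in these data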
GAL4-VP16 Luc – GAL4-VP16 reporter activation counter-screen; shares compounds with SMARCA2 act; HEK293 GAL4-VP16 pG5luc reporter, luciferase luminescence; scaled: DMSO wells 0%, SAHA wells 100%; activation, % at 9.1 µM; 41% of 3,500 active;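 active = activation above the solvent-only control well mean plus 3 SD, averaged across control plates, cut at about 5.2% in these data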
Numbers without * were called inactive; u = inconclusive; x = not tested or not shown.

SMILES | SMARCA2 act | esBAF inh | Gli-Sufu antag | Jurkat NFkB inh | 697 NFkB inh | SMARCA2 act conf | GAL4-VP16 Luc
CN1C(=O)c2cc(NC(=O)c3cccs3)ccc2OC[C@@H]2O[C@@H](CC(=O)NCC3CC3)CC[C@@H]21 | x | -2 | x | x | x | x | x
C/C(=N\NC(=O)c1ccn(C)n1)c1cccc(NC(=O)c2ccc(C)s2)c1 | 16* | x | -11 | -28 | -8 | 8.0* | 6.0*
NC(=O)CC1C(=O)N(c2ccccc2)C(=S)N1NC(=O)c1ccccc1 (configuration not stated) | 8.0* | 1 | 1 | -42 | -3 | 7 | 2
COCCNC(=S)Nc1ccc(N2CCOCC2)c(S(=O)(=O)Nc2ccccc2OC)c1 | 16* | -1 | 14 | 17 | 12 | 6 | -1
C[C@@H]1CCCCO[C@H](CN(C)C(=O)CCCN(C)C)[C@@H](C)CN([C@H](C)CO)C(=O)c2cc(NC(=O)Nc3cccc4ccccc34)ccc2O1 | x | 0 | x | x | x | x | x
O=C(N/N=C/C(Cl)=C/c1ccc([N+](=O)[O-])cc1)C(=O)Nc1ccccc1C(=O)O | 0 | -7 | 2 | 9 | -1 | x | x
O=C(CN1C(=O)NC2(CCc3ccccc32)C1=O)NCC(=O)Nc1ccc(F)cc1 (configuration not stated) | 8.2* | -7 | 1 | 8 | 20 | -4 | 2
c1ccc(CSc2nc3ncccn3n2)cc1 | 8.7* | 35 | -41 | -46 | -46 | 12* | 8.8*
O=C(C[C@H]1CC[C@@H]2NC[C@H](O)COC[C@H]2O1)NCCc1ccccc1 | x | 0 | x | x | x | x | x
Cc1ccc(S(=O)(=O)N[C@H]2CC[C@@H](CCNC(=O)C3CC3)O[C@@H]2CO)cc1 | x | -6 | x | x | x | x | x
CC(C)(C)SCCNC(=O)/C=C/c1ccccc1 | 8.1* | x | -23 | -23 | -38 | 6 | 5
Cc1ccc(S(=O)(=O)N(C)C[C@@H]2OCCCC[C@H](C)Oc3ccc(NC(=O)Nc4ccc5c(c4)OCO5)cc3C(=O)N([C@@H](C)CO)C[C@H]2C)cc1 | x | -1 | x | x | x | x | x
Cc1cc(C(=O)NCCC2=CCCCC2)c(C)o1 | 11* | 30 | -68 | -102 | -114 | 20* | 12*
CCC(=O)Nc1cccc(NC(=O)c2cc3ccccc3o2)c1 | 8.9* | 38 | -73 | -88 | -48 | 3 | 9.8*
COC(=O)c1sc(NC(=O)COc2cccc3ccccc23)nc1C | 10* | x | 8 | 9 | -14 | 4 | 2
CNc1cc(C)nc(N2CCOCC2)n1 | 8.7* | x | 2 | 18 | 18 | -1 | 1
Cc1cccc(NC(=S)NC(=O)c2ccc(-c3ccccc3)cc2)n1 | 11* | 28 | -49 | -98 | -101 | 10* | 6.7*
C[C@@H]1CN([C@H](C)CO)C(=O)Cc2cc(N(C)C)ccc2O[C@@H]1CN(C)C(=O)Nc1cccc2ccccc12 | x | 0 | x | x | x | x | x
COc1ccc(CN(C)C[C@H]2Oc3ccc(NS(=O)(=O)c4c(C)noc4C)cc3C(=O)N([C@H](C)CO)C[C@@H]2C)cc1 | x | -3 | x | x | x | x | x
Cc1ccccc1S(=O)(=O)N1[C@H](C#N)[C@@H](c2ccc(C#CC3CC3)cc2)[C@@H]1CO | x | 6 | x | x | x | x | x
COc1ccc2c(c1)[nH]c1c(=O)n(Cc3ccncc3)cnc12 | 8.6* | x | -20 | 3 | -5 | 3 | 1
C[C@@H]1O[C@@H](OC[C@H]2O[C@@H](Oc3c(-c4ccc(O)c(O)c4)oc4cc(O)cc(O)c4c3=O)[C@H](O)[C@@H](O)[C@@H]2O)[C@H](O)[C@H](O)[C@H]1O | 8.2* | 3 | 9 | 0 | 7 | 0 | 2
CN1c2ccc(Br)cc2[C@H]2[C@H](CCN2S(=O)(=O)c2cccc(F)c2)[C@H]1CO | x | -2 | x | x | x | x | x
COc1ccc(S(=O)(=O)N(C)C[C@@H]2OCCCC[C@@H](C)Oc3ccc(NS(C)(=O)=O)cc3C(=O)N([C@@H](C)CO)C[C@H]2C)cc1 | x | 3 | x | x | x | x | x
CCCn1c(C)cc(C(=O)Cn2nnc3ccccc3c2=O)c1C | 9.1* | x | -96 | -127 | -176 | 10* | 7.3*
SMILES | SMARCA2 act | esBAF inh | Gli-Sufu antag | Jurkat NFkB inh | 697 NFkB inh | SMARCA2 act conf | GAL4-VP16 Luc
C[C@@H]1CN([C@@H](C)CO)C(=O)c2cc(NC(=O)C3CCCCC3)ccc2O[C@@H](C)CCCCO[C@H]1CN(C)Cc1ccc2c(c1)OCO2 | x | -1 | x | x | x | x | x
CC(=O)NC(CC(=O)NC1CCCc2ccccc21)c1ccccc1 (configuration not stated) | 8.0* | -4 | 0 | -3 | 7 | -1 | -1
O=C(O)c1ccc(N/N=C/c2cc3ccccc3nc2Cl)cc1 | 13* | x | -37 | -12 | -151 | 8 | 12*
COc1ccc(CCn2c(-c3ccc(OC)cc3)nc3c(c(=O)c4ccccc4n3C)c2=O)cc1 | -5 | x | 8 | 7 | -28 | x | x
C[C@H](CO)N1C[C@H](C)[C@H](CN(C)C(=O)Cc2ccncc2)Oc2cc(C#CC3CC3)ccc2S1(=O)=O | x | -2 | x | x | x | x | x
O=C(Nc1nnc(C2CC2)s1)C1COc2ccccc2O1 (configuration not stated) | 12* | x | -68 | -60 | -60 | 7 | 14*
O=C(C[C@@H]1CC[C@H]2[C@@H](COC[C@@H](O)CN2Cc2ccccc2F)O1)N1CCc2ccccc2C1 | x | 8 | x | x | x | x | x
O=C(C[C@H]1C=C[C@H](NS(=O)(=O)c2ccccc2)[C@H](CO)O1)NCc1ccc(Cl)c(Cl)c1 | x | 2 | x | x | x | x | x
CO[C@@H]1CN(C)C(=O)c2ccc(NS(=O)(=O)c3ccccc3)cc2OC[C@@H](C)N(Cc2cccnc2)C[C@H]1C | x | 0 | x | x | x | x | x
COc1ccc(C(=O)COC(=O)c2ccc(OC)c(OC)c2)cc1OC | -3 | x | 4 | -4 | -16 | x | x
CC(C)(C)C(=O)N1CCN(c2ccc(NC(=O)c3ccc([N+](=O)[O-])o3)cc2)CC1 | 9.8* | -28 | -5 | 28 | -4 | 1 | 4
COc1ccccc1Nc1nc(N)nc(CSC(=S)N2CCN(c3ccccc3)CC2)n1 | 8.7* | x | 10 | 21 | -7 | -7 | 0
Cc1cc(C)n(C(=O)c2ccc(C)o2)n1 | 8.7* | x | 0 | 7 | 16 | 0 | 0
CCCCN(C)CCCNC(=O)c1cc(=O)[nH]c2ccc(S(=O)(=O)N3CCCCC3C)cc12 (configuration not stated) | 8.2* | x | -5 | -9 | 5 | 0 | 1
COc1cccc(C(=O)Nc2ccc3c(c2)OC[C@@H](C)N(C(=O)C2CCC2)C[C@@H](C)[C@H](OC)CN(C)C3=O)c1 | x | -7 | x | x | x | x | x
COc1ccc(Nc2nc3ccc(OC)cc3s2)cc1 | 3 | x | -24 | -62 | -56 | x | x
COc1cccc2oc3ccc(C#Cc4ccccn4)cc3c(=O)c12 | 10* | 1 | -84 | -138 | -134 | 3 | 10*
COc1cc(/C=C2\COC/C(=C\c3ccc(O)c(OC)c3)C2=O)ccc1O | 13* | x | 1 | 4 | -61 | 4 | -1
CNC[C@@H]1Oc2ccc(NS(=O)(=O)c3cccs3)cc2C(=O)N([C@@H](C)CO)C[C@H]1C | x | -1 | x | x | x | x | x
Cc1cc(C)c2nc3nc(C)c(C)cc3c(N)c2c1 | 17* | x | 11 | 8 | -6 | 50* | 0
CCc1ccc(CCNC(=O)OC2CC3CC2[C@H]2CCCCN2[C@H]3Cc2ccccc2)cc1 (some centres not stated) | -3 | x | x | x | x | x | x
